Experimental findings from PubChem BioAssay AID1508600 (Functional Genomics Laboratory (NCATS/FGL), 2020) are described below.

Out of some 53,000 sequences screened, about 3,700 (7%) were called active. Only a selection was taken, and actives are over-represented in it overall. A number with no mark means an inactive call.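 Rule for the calls: active = gene knockdowns whose robust z-score for IL-1 alpha signal is at least 2 or at most -2, so actives lie on both sides; inactive = the rest.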

This experiment can be described thus: Components of the Cytosolic LPS Sensing Pathway: Gene Identification via Genome-wide siRNA Screen. The following applies: RAW264.7 macrophages, IL-1a HTRF, actives lie on both sides, screened at 100 nM (by protocol), cells primed 5 h with Pam3CSK4 first. From the text: Non-canonical inflammasome activation by cytosolic LPS is a critical component of the host response to Gram-negative bacterial infection, however we lack a comprehensive understanding of the cellular processes that control this pathway. Here we describe a genome-wide siRNA screen to identify genes regulating the mouse macrophage IL-1 alpha response to cytosolic LPS.
RAW264.7 cells were maintained in complete DMEM media, comprising DMEM with 4.5 g/L glucose, 10% FBS (Gemini Bio-Products, West Sacramento, CA), 2 mM Glutamine (Lonza) and 20 mM HEPES (Lonza), hereafter complete DMEM.
The RNAi screen was conducted in 384-well format using the Ambion Silencer Mouse Genome siRNA Library (#4391425), which consists of three unique, nonoverlapping, nonpooled siRNAs for each of 17,000 gene targets. siRNA reagents ([…]) were stamped into 384-well white flat-bottom microplates (Corning, 3570) using a Velocity11 VPrep liquid handling system (Agilent) integrated into a BioCel robotic platform (Agilent) in columns 1-22, leaving columns 23-24 empty for negative (Ambion, Negative control #1) and positive (mouse Casp4) controls, respectively. The median value of each plate's negative control column was used to normalize sample wells, and the positive control was used to assess transfection efficiency and assay performance.
Lipofectamine RNAiMAX Transfection Reagent ([…]; Invitrogen) was added in […] serum-free, antibiotic-free media to plate wells using a Thermo Scientific Matrix WellMate and Microplate Stacker. Plates were incubated for 45 min at room temperature to allow for the sufficient formation of siRNA-lipid complexes. Cells were seeded at a density of 1x10^4 cells per well in 20 microL media containing 20% (vol/vol) FBS without antibiotics. The final concentration of siRNA in each well was 100 nM. Cells were cultured for 48h at 37 degrees C in 5% CO2 before addition of […] of TLR ligand Pam3CSK4 for 5 hours. The medium was then removed, replaced with […] growth media and cell were transfected with […] of LipidA and TransIT-TKO (Mirus) for 24 hour. At the end of the LipidA treatment, […] of supernatant was transferred to a 384 Greiner Bio-one non-binding low volume plate and […] of IL-1a HTRF reagent (Cisbio, 62MIL1APEH) was added and incubated at room temperature overnight. The plates were read on an EnVision plate reader (PerkinElmer). Cell viability was measured by adding 20ul Cell Titer Glo to the original plate and running a luminescence read on the EnVision. The quantified IL-1a signal for each siRNA gene-targeted well was divided by the median of the negative control wells and multiplied by 100 to achieve a negative control normalized value for each well/siRNA. This normalized value was then used to generate a robust z-score by first taking the log of each value and then by subtracting the median and dividing by the […].
With GGACAAGAUGUUGAGUAUUTT against Plrg1, the z-score was -2.23 (active).
Under GGGAGAGAUGUCAUUGCACTT against Eif4a3 stands -1.9; under CGAAAGCUAAACUAAAAGATT against Stimate, 0.539.
For GCCGUUACUGAGCUGAAAUTT against Allc the value was -0.866; for GGCAUGCUGGAAUCAAACATT against Dppa2, 0.699.
For GAGGGAUAUGUGAAGCCUCTT against Mospd3 the value was -0.806; for UCAUUAGUAUCCUCCGUAUTT against Olfr919, 0.27; for CCUGUGUGUGAAUCUCGUUTT against C1qb, 1.11.
Consider CCAAGACUCUUUAUUCAACTT against Rasip1, for which the z-score is 0.774.
For GCGUAGGUCAUCCUUGUAATT against Samd4, the z-score was -2.22 (active).
For the sequence CGAGUUAGUUUUUCUGGGCTT against Tctex1d4, the z-score was 0.997.
For the sequence GGACUUGAAACUUCUGGAUTT against Nudt16, the z-score is 0.453.
For GGACUGAGUCAGAUUUACATT against Foxn2 the value was -0.622; for GCAAUUAGUAUCUAUUACCTT against Txndc17, -0.448.
On to “GUAUGUUCAUAUGGUUUUCTT against Swi5”, for which the z-score was 2.33 (active).
Regarding GGACGAUAGGACCCAAAGGTT against Sh3tc1, the z-score is 0.668.
For GGAUCAUAUAUGAAGCACATT against Mybl1 the value was -2.16 (active); for CGAAGAUUAAUUUUGCUCATT against Lrrtm2, 0.316.
Take GGAAUCGGUGGCCAUCAAUTT against Olfr771: the z-score is 0.458.
GGUGAUCGAGGAGAGUCUATT against Oaf: the z-score was -0.737.
For GGCCUACCUGGUUGAGAAATT against Spam1, the z-score was 1.44.
On to GGAGAUCAUGUCAAAAAAGTT against Ibtk, for which the z-score is -0.848.
Regarding CCCUUUUGUUUAGCUGAUCTT against Glrp1, the z-score was -2.14 (active).
For GGAGAAUGGAAAGUAUGGGTT against D1Pas1, the z-score is -1.99.
In the case of GGAAUGUGAGCUUAUCAUATT against Tlr1, the z-score was -0.965.
In the case of GGUGCUGGUUUUUAAGAAATT against Hsbp1, the z-score is 1.84.
For the sequence CGUUUGAUGAGACCAUGUATT against Vwf, the z-score was -0.459.
As for UGGAAGCCUUAUGCCGUCUTT against Gpr31b, the z-score is 0.895.
On to CCUAUUGUGAGCUUAAUGCTT against Nrxn2, for which the z-score is -0.74.
As for GGAACUAUCACGUGUUCUATT against Myo7a, the z-score was 0.837.
For CCUCAUCAUAUUCUCCUGATT against Olfr869, the z-score is -0.848.
Under GGUCGGCCAAUUACAAUGUTT against Eml4 stands 2.16 (active); under GGCUCACGCUCGUUACCUATT against Nwd1, -1.86; under GCAAACUAUUUGUCUGGUGTT against Ripk1, 0.7.
Turning to GGGACUCGAGUUUCAUCUATT against Casc1, the z-score is 0.768.
Turning to CCGAUGACGAACAGUUUGATT against Eif4ebp3, the z-score was 2.08 (active).
In the case of GCUGGUGAGUCACUGAUGATT against Med22, the z-score was 1.32.
For CCUGUGGAUUACGGCCUCATT against Ube3b the value was -0.282; for GGAGAGAUGCCUUUUAAGUTT against Zfp954, -0.252.
Consider GCCUCUUAUUUGGUUACGATT against Best3, for which the z-score is 0.605.
As for GGUGUCAUUCAACUUGCAUTT against Rnase10, the z-score is -2.55 (active).
With GCGGAGGAUAGAGCAAAUUTT against Upf3b, the z-score was -0.0448.
As for GCUAUCCUCAAUUGCACACTT against Atxn3, the z-score is 1.49.
GGGAUGUGAGGGAAUUAACTT against B4galt3: the z-score is -1.03.
Regarding GCCAAACUUAGCGUGCUCATT against Dgkk, the z-score is 0.607.
As to GGAUCACUCUAAUUCAGAUTT against Fcamr, the z-score is 1.93.
GGAAGCUACAUGCUGUUCCTT against Anln: the z-score is 0.737.
As to GCAUCCUUUGUCGAAGUGGTT against Clec18a, the z-score is -0.495.
Consider CCACGACGUACAUCCAUAATT against Tmem181a, for which the z-score was -1.02.
Turning to GGAACUUCUCAAAAGGCUGTT against Tspoap1, the z-score was -0.0418.
Regarding CCCGCUAUUUGGUGCUAACTT against Amh, the z-score was 3.21 (active).
Under GCAGACUCCCAUGUGGAUUTT against 1700067K01Rik stands 1.96.
On to GGCCAAUGCACUGUGUUACTT against Tinag, for which the z-score was 1.25.
Regarding “GGCUCAGAUCAGAACUACGTT against Inpp4a”, the z-score is -0.129.
Consider GGAAGACGUAUUUGUACACTT against Ybx1, for which the z-score was -0.523.
Take GGGAGAACCAGCACAACAUTT against Cavin2: the z-score was -1.8.
Consider GGUUUCCAUGGUAACGUGGTT against Tns1, for which the z-score was 2.24 (active).
GGAAAUAGAGGAAAGAGAATT against Rbm17: the z-score is -0.235.
As for CCAAAGAUGUUAUUGGACCTT against Olfr1152, the z-score was -1.1.
For GGUCAAGAGGGAAAACUUUTT against Ctps the value was 0.0558.
Take GGACUUUCACAGACCACUUTT against Rgma: the z-score was 0.999.
Turning to CGACUGGAUACCAAAUUACTT against Mtrex, the z-score was -1.21.
For GCUUACAUUAAAGGAUAUGTT against Rab5c, the z-score was 2.17 (active).
Take GGUUUUUGCUGAGUCUUGCTT against Olfr299: the z-score was 0.00611.
Turning to “GGAUACAAGCCUUUUAACCTT against Sri”, the z-score was -0.0625.
Under CCAUUGACACCUUAAAUAUTT against Cnot3 stands 0.131; under GGAAGUAGAUUUGAAGUUGTT against Btbd35f1, 0.256.
As to GGCUCUAGAAGCGAGAAUCTT against Six6, the z-score is -0.234.
Take GGCCACAUUGUCCUAUCAGTT against Cdh16: the z-score was 0.0595.
Under GGACUCAGAUAUCUUUCAGTT against Adck1 stands -0.328; under GGCUGCAUGGUACAGAUCUTT against Olfr463, -2.33 (active); under GGACAUUGAGGAUUAUGUCTT against Med24, 0.332.
Regarding GGUGCUACUCCAGAUUGACTT against Tbc1d13, the z-score was 0.63.
As to GGUCUAUCCCAUCAUGCCUTT against Clcnka, the z-score is 0.583.
With GUUACCUCUGUGUUGUACUTT against Olfr60, the z-score was -0.148.
Under GCCACUACUAAUAGCAUGUTT against 5330438I03Rik stands -1.68; under GGACAUUUUUGUCUCUAAATT against Pacc1, 0.167; under GGGAAAGUUUCUGCAUUCUTT against Lce1d, 2.07 (active).
For GCUCUGAAAUGUCUCUCCATT against H2-D1, the z-score was -0.613.
Under GGAUAAGAAGAUGAGGCAGTT against Mns1 stands -0.0977.
Under GGAAAACCAUGAAGCCAUGTT against Dnase1l3 stands 0.69; under CCUUCGUAGUCUUGAUGUGTT against Olfr1179, -0.104; under GGAUCCUCGGGAGUACAUGTT against Crybg3, 0.287.
For GGAUGAAACUAUUCAGCACTT against Chml the value was -0.635.
Regarding GGAUUAAAUCCGAAAAGCUTT against Tmem51, the z-score was -2.36 (active).
GAACAACAACAGACAAGUGTT against Cxcl12: the z-score was -0.65.
For GUAGAGUGAUGAGAGGCCUTT against Vmn1r-ps8 the value was -0.475; for GCUUCGAGAGUCAACUAUGTT against Mecom, 0.232.
Consider GGAAAAAGACUUCUAUCACTT against Ly6g6g, for which the z-score is -2.03 (active).
With GCCCAGUUUGGUUAUGUAUTT against Yipf7, the z-score was 0.115.
Regarding GGAAAAUCUUGACUUCAUCTT against Cbwd1, the z-score is -0.316.
Under GCAAACCUCAAUCUUGAAATT against Kif15 stands 0.297.
For GGCUUUUUCCACAUGUGCCTT against Olfr514 the value was -2.29 (active).
For GGAAGAUCUCUUGUCUGCUTT against Mtcp1, the z-score was -0.269.
With GGUGCUAUUCAUCUGCACGTT against Lonp1, the z-score is -1.09.
As to GGAUACGAGACAAUGAGAATT against Kctd2, the z-score was -0.404.
With GGGUACAUCUAACUUGAAUTT against Tnfrsf10b, the z-score was -0.411.
Consider GGAGAAAAACAUCAUUGAATT against Reck, for which the z-score was -0.102.
On to “GCUUUUACCGUUACGUCUUTT against Uggt1”, for which the z-score was 2.18 (active).
Under GGGACAAAACCUUGAUGGUTT against Vmn1r200 stands -0.254.
Turning to GGAAAACUACUGGAACUGGTT against Irgm1, the z-score was 0.415.
GGAGUCUGUGAACAAUCUCTT against Mx2: the z-score is 0.0232.
As to CCAUAUGGCUUGUGGCAGATT against Scn1b, the z-score was -0.245.
For GGUUAUGAUGGGACUUCUCTT against Tmem37 the value was -1.34.
As for GGACUUCUUAAUGUUUUACTT against Phf11a, the z-score was 0.398.
As for GGCUAAAUCUCACACUCCATT against Mzb1, the z-score was -2.18 (active).
Turning to GGACUAUCUUUAUGAUGUGTT against Ush1c, the z-score was -0.164.
In the case of GCAUUUCCUAUAAUCGUUGTT against Olfr360, the z-score is 0.371.
